From PubChem BioAssay (NCI)
Compounds without any hit were thinned out: in the full panel of roughly 83,000, 20% have a hit.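 Treatment: one concentration, 48 hours, 96-well format. Scoring: percent growth, with anything below 10 considered active.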 Calls of active or inactive are those of the source.

Experiments:
Test in all cases: NCI-60 one-dose screen, 48 h (100 = growth as untreated, 0 = no growth, -100 = all killed)
A549/ATCC NSCLC = settings: 10 µM unless noted
DU-145 prostate = settings: 10 µM unless noted
K-562 leukemia = settings: 10 µM unless noted
RXF 393 renal = settings: 10 µM unless noted
SF-295 CNS = settings: 10 µM unless noted
UACC-257 melanoma = settings: 10 µM unless noted
HCT-15 colon = settings: 10 µM
HT29 colon = settings: 10 µM unless noted
LOX IMVI melanoma = settings: 10 µM unless noted
SN12C renal = settings: 10 µM unless noted
A498 renal = settings: 10 µM unless noted
HL-60(TB) leukemia = settings: 10 µM unless noted
MOLT-4 leukemia = settings: 10 µM
OVCAR-8 ovarian = settings: 10 µM unless noted
OVCAR-4 ovarian = settings: 10 µM unless noted
SK-OV-3 ovarian = settings: 10 µM unless noted
HS 578T breast = settings: 10 µM unless noted
BT-549 breast = settings: 10 µM
HCC-2998 colon = settings: 10 µM unless noted
CAKI-1 renal = settings: 10 µM unless noted

Measured: growth

CCCCCCCCCCOc1ccc(C(=O)Oc2ccc(CSP3(=O)OCC4OC(n5ccc(=O)[nH]c5=O)C(F)C4OP(=O)(O)OCC4OC(n5cnc6c(N)ncnc65)C(F)C4O3)cc2)cc1 (stereo unspecified)
inactive: A549/ATCC NSCLC 85.9% | DU-145 prostate 106% | K-562 leukemia 66.1% | RXF 393 renal 72.6% | SF-295 CNS 105% | UACC-257 melanoma 21.3% | HCT-15 colon 105% | HT29 colon 79.3% | LOX IMVI melanoma 85.3% | SN12C renal 101% | MOLT-4 leukemia 68.4% | OVCAR-8 ovarian 104% | OVCAR-4 ovarian 58.8% | SK-OV-3 ovarian 97.8% | HS 578T breast 111% | BT-549 breast 87.7% | HCC-2998 colon 102%
active: A498 renal 6.69% | HL-60(TB) leukemia -12.8%

CCOC(=O)Nc1cc(Cl)c([N+](=O)[O-])c(NC(=O)OCC)n1
active: K-562 leukemia 8.75% | CAKI-1 renal -95.5%
inactive: A549/ATCC NSCLC 95.2% | DU-145 prostate 107% | RXF 393 renal 99.3% | SF-295 CNS 101% | UACC-257 melanoma 88.8% | HT29 colon 82.5% | LOX IMVI melanoma 61.5% | A498 renal 93.1% | HL-60(TB) leukemia 38.2% | MOLT-4 leukemia 79.6% | OVCAR-8 ovarian 64.6% | OVCAR-4 ovarian 112% | SK-OV-3 ovarian 103% | HS 578T breast 106% | BT-549 breast 94.6% | HCC-2998 colon 103%

CC(=O)Nc1ccc(Cc2ccc(NC(C)=O)cc2)cc1
inactive: A549/ATCC NSCLC 95% | DU-145 prostate 130% | K-562 leukemia 112% | RXF 393 renal 89.4% | SF-295 CNS 108% | UACC-257 melanoma 99.1% | HCT-15 colon 107% | HT29 colon 104% | LOX IMVI melanoma 99.8% | SN12C renal 101% | CAKI-1 renal 88.9% | A498 renal 129% | HL-60(TB) leukemia 49.1% | MOLT-4 leukemia 76.3% | OVCAR-8 ovarian 95.6% | OVCAR-4 ovarian 99% | HS 578T breast 121% | BT-549 breast 117% | HCC-2998 colon 116%
